Screens as filed in PubChem.
Rows were chosen to be rich in hits. Some 4.6% of all compounds tested hit in one or more screens of this group.
HCV inhibitor: HCV inhibition; hit rate 3.4% among 340,000; Potency, µM (top dose mostly 41.8 µM), hits mostly inhibitors; Huh7.5.1 HCVcc-Cre infection, luciferase reporter, 44 h; active = well fitted inhibition curve with a large enough effect; inconclusive = small, poorly fitted or top-dose-only effect, or another doubt; inactive = no such curve, though single readings can be large or run the other way
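HCVcc-Cre virus at an moi near 0.5 was added right after compound to cells cultured 4 h from seeding (1,000 cells/well). Luciferase activity was determined 44 h later, 15 min after substrate addition at RT.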
Vaccinia mCherry: inhibitors of vaccinia virus infection (mCherry reporter signal) | Vaccinia virus mCherry reporter infection, fluorescence | Potency, µM (titrated, usually from 36.5 µM), actives largely listed as inhibitors | hit rate 0.63% among 310,000; calls by dose curve; tested in A549 cells; note: nearly all actives have a fitted effect of over 35% in size
Vaccinia Venus: inhibitors of vaccinia virus (Venus reporter); Vaccinia virus Venus reporter expression, fluorescence; Potency, µM (titrated, usually from 36.5 µM), usual class: inhibitors; hit rate 0.46% among 330,000; calls by dose curve; tested in A549 cells; note: nearly all actives have a fitted effect of over 30% in size
LASV entry inh: inhibitors of Lassa virus binding or cell entry; Lassa virus pseudotype entry inhibition, cell reporter; Potency, µM (titrated, usually from 37.9 µM), hits mostly inhibitors; hit rate 1.2% among 300,000; AID 540256; calls by dose curve; tested in HEK293 cells; note: nearly all actives have a fitted effect of over 50% in size
Marburg entry inh: Marburg virus entry inhibition; Marburg virus pseudotyped entry inhibition, cell reporter; Potency, µM (top dose mostly 37.8 µM), most hits filed as inhibitors; hit rate 1.8% among 300,000; calls by dose curve; tested in HEK293 cells
Numbers stand for hits; – = inactive; ? = inconclusive; · = no result shown; ! = not confirmed by another sample; [ ] = another dose, or the depositor's remark.

SMILES | HCV inhibitor | Vaccinia mCherry | Vaccinia Venus | LASV entry inh | Marburg entry inh
C/C(=N/NC(=O)COc1ccc(C(C)(C)C)cc1)c1ccc(N2CCOCC2)cc1 | ? | – | – | 0.56µM | –
Cc1nc(C)c(C(=O)NCc2nc(-c3cccc(NC(=O)c4ccccn4)c3)oc2C)s1 | · | ? | – | · | ·
CC[C@@H]1CN2CCc3cc(OC)c(OC)cc3[C@H]2C[C@@H]1C[C@H]1NCCc2cc(OC)c(OC)cc21 | · | · | · | · | 0.33µM
CCc1ccc(NC(=O)C2(c3ccccc3)CC2(Cl)Cl)cc1 (configuration not stated) | ? | · | · | 16.4µM | –
Cc1nc(Nc2ccc(Cl)cc2)c2nnn(Cc3ccccc3)c2n1 | 32µM | – | – | – | –
[O-]/C(=C(\C(=S)Nc1cccc2ccccc12)[n+]1ccccc1)c1ccc(Cl)s1 | – | – | – | – | –
COc1cc(/C(C)=N/NC(=O)CSc2nncn2C)ccc1OCc1ccccc1Cl | – | – | – | – | –
COc1cccc(-c2csc(N3CCN(C(=S)Nc4cccc(Cl)c4)CC3)n2)c1 | ? | – | ? | ? | ?
CCN1C(=O)NC(c2cccc(C(F)(F)F)c2)C(C(=O)OC)=C1C (configuration not stated) | · | · | · | · | –
CN1C[C@H](CNC(=O)OCc2ccccc2)C[C@@H]2c3cccc4c3c(cn4C)C[C@H]21 | ? | – | – | 23.1µM | 5.62µM
COc1ccc(CCNC(=O)CCN2C(=O)COc3ccccc32)cc1OC | – | – | – | – | –
COc1ccc(F)c(CN2CCOc3ccc(CN4CCCCC4CO)cc3C2)c1 (configuration not stated) | · | – | – | · | ·
CCCC(=O)NC(c1ccc(Cl)cc1)c1ccc2cccnc2c1O (configuration not stated) | 1.8µM | ? | ? | 4µM | 3.5µM
COc1ccc(CCNc2oc(COc3ccccc3Cl)nc2C#N)cc1OC | ? | – | – | · | ·
Cc1ccc2ccc3ccc(C)nc3c2n1 | 0.316µM | – | – | · | ·
O=C(Nc1ccc(Cl)c(C(F)(F)F)c1)NC1CC2CCCC(C1)N2Cc1ccccc1 (configuration not stated) | 25.1µM | ? | ? | ? | 8.91µM
CCCC(=O)N1CCN(c2ccc(NC(=S)NC(=O)c3cccc(C)c3)cc2)CC1 | 7.1µM | – | – | ? | ?
CCN1CCN(CCCNC(=O)c2ccc3c(Cl)c4c(nc3c2)CCCC4)CC1 | ? | ? | 13µM | ? | ?
COc1ccc([C@]23Cc4c(ccc5ccccc45)[C@H](O2)C2=C(CCCC2=O)O3)cc1 | · | · | · | · | –
Cc1ccc(S(=O)(=O)c2nc(-c3ccccc3Cl)oc2N(C)C)cc1 | 20µM | – | ? | ? | –
Cn1c(-c2ccccc2)cnc1SCC(=O)N1CCCc2ccccc21 | – | – | – | – | –
O=C(Nc1ccccc1)N1CCN(c2ccc(C(F)(F)F)cn2)CC1 | ? | · | · | – | –
COC(=O)CNC(c1ccccc1)c1cc(C)ccc1NS(=O)(=O)c1ccc(C)cc1 (configuration not stated) | 6.3µM | – | – | ? | ?
CCC(CO)NC(=O)C(=O)Nc1c2c(nn1-c1ccc(F)cc1)CSC2 (configuration not stated) | · | – | – | – | ·
C/C(=N\NC(=O)c1ccncc1)c1cccc(NC(=O)c2ccc(C(C)(C)C)cc2)c1 | 10µM | – | – | ? | ?
SMILES | HCV inhibitor | Vaccinia mCherry | Vaccinia Venus | LASV entry inh | Marburg entry inh
O=C(Nc1ccc(-c2cn3ccsc3n2)cc1)C1COc2ccccc2O1 (configuration not stated) | 14µM | ? | ? | – | ?
O=C(/C=C/c1ccccc1[N+](=O)[O-])N1CCCCC1 | – | · | · | – | –
CCC1CN(C(=O)N2CCC(C(=O)NCCc3ccc(OC)cc3OC)CC2)c2ccccc2O1 (configuration not stated) | 12.6µM | · | · | · | ·
CCc1ccc(OCC2NCCc3cc(OC)c(OC)cc32)cc1 (configuration not stated) | – | · | · | · | ·
Cc1ccc2[nH]c(=O)c(C(c3nnnn3Cc3ccccc3)N3CCc4ccccc43)cc2c1 (configuration not stated) | 31.6µM | · | · | ? | 10.3µM
COc1ccc2c(c1)c1c(c(=O)n(-c3ccccc3C)c(=O)n1CC(=O)NCc1ccc(C)cc1)n2C | · | – | – | – | ·
COCCNc1c(-c2cc3ccc(C)c(C)c3[nH]c2=O)nc2ccccn12 | – | ? | – | 5µM | ?
COc1ccc2ncn(-c3cc(OC(C)c4ccccc4Cl)c(C(N)=O)s3)c2c1 (configuration not stated) | · | · | · | 0.0996µM | ·
c1ccc(-c2nc(SCC3CCCCO3)n[nH]2)cc1 (configuration not stated) | · | – | – | · | ·
Cc1cccc(C)c1N=C1NN=C(c2ccccc2F)CS1 | ? | – | – | – | ?
COc1ccc(-n2c(NCCN(C)C)nc3sc4c(c3c2=O)CCCCC4)cc1 | ? | – | – | – | 23µM
